Screening results from PubChem BioAssay.
HCV inh = qHTS Assay for Inhibitors of Hepatitis C Virus (HCV) | Huh7.5.1 HCVcc-Cre infection, luciferase reporter, 44 h | Potency, µM (series often up to 41.8 µM), for inactives: top-dose activity change, negative = inhibition, actives largely listed as inhibitors | 340,000 compounds, 3.4% hits
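Infectious HCVcc-Cre (~0.5 moi) was added to cells just after compound, with cells seeded 4 h earlier at 1,000 per well. Luciferase activity after 44 h culture reported infection; substrate was incubated 15 min at room temperature before reading.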
Pf growth 96h = Primary qHTS for delayed death inhibitors of the malarial parasite plastid, 96 hour incubation | P. falciparum luciferase reporter growth, 96 h | Potency, µM (series often up to 28.7 µM), for the others: at the highest dose activity change, negative = inhibition, most hits filed as inhibitors | 320,000 compounds, 6.9% hits
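Infected RBCs, 2% Hct / 0.05% parasitemia final; luciferase-reporter P. falciparum; cpd 96 h, 37 C, 5% CO2; luciferase detection reagent; luminescence.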
Pf growth 48h = Primary qHTS for delayed death inhibitors of the malarial parasite plastid, 48 hour incubation; P. falciparum luciferase growth in erythrocytes, 48 h; Potency, µM (titrated, usually from 28.7 µM), without a hit: at the highest dose activity change, negative = inhibition, hits mostly inhibitors; AID 504832, 2011; 310,000 compounds, 5.9% hits
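Read-out is firefly luciferase luminescence from an integrated reporter in P. falciparum, so falling signal marks reduced parasite growth. Infected erythrocytes were at 2% hematocrit and 0.1% parasitemia (final) in Albumax-supplemented RPMI 1640.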
AMA1-RON2 inh = qHTS for Inhibitors of AMA1-RON; Towards Development of Antimalarial Drug Lead: Primary Screen | Potency, µM (series often up to 58.2 µM), for the others: at the top dose activity change, negative = inhibition, actives largely listed as inhibitors | AlphaScreen AMA1-biotinylated RON2 peptide binding | AID 720542, 2013 | 360,000 compounds, 0.2% hits;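 further: 0% = vehicle wells and -100% = peptide control; nearly all actives have a fitted effect of over 45% in size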
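AMA1 (3D7) with his tag at 25 nM final met compounds first, then biotinylated RON2 peptide at 25 nM; detection used donor plus acceptor beads, 10 µg/mL apiece, read by AlphaScreen after 30 min at room temperature.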
Active calls of the source: *; ! = not active in a repeat; [ ] = another dose, or the depositor's remark. This is a sample that favours compounds with a hit; in the whole collection about 11% have one here. The call rests on the fitted dose curve; in most records, active means well fitted curve in the direction sought with a large enough effect; inconclusive means small, poorly fitted or top-dose-only effect, or another doubt; inactive means no such curve, though single readings can be large; an effect the other way counts as inactive or inconclusive. Unless noted, on the % scale 0 is the no-effect control and ±100 the full control effect; potency means the concentration at half of the fitted maximal effect.

Results for Cc1ccc(NS(=O)(=O)c2ccc3c(c2)NC(=O)CCS3)c(Cl)c1 ?
HCV inh: 5.9%; Pf growth 96h: inconclusive; Pf growth 48h: 4.65µM*; AMA1-RON2 inh: -1.4%

Results for C#Cc1ccc(C(=O)Nc2ccc(N3CCC(C)CC3)c(C(N)=O)c2)cc1 ?
HCV inh: -21.9%; Pf growth 96h: inconclusive; Pf growth 48h: 1.85µM*; AMA1-RON2 inh: -1.3%

How did Oc1ccc(C[C@H]2CNCCN2CCCCC2CCCCC2)cc1 do in these assays?
HCV inh: inconclusive; Pf growth 96h: inconclusive; Pf growth 48h: 8.28µM*; AMA1-RON2 inh: 16.3%

How did Nc1c2c(nc3sc4c(c13)CCCCC4)CCCCC2 do in these assays?
HCV inh: inconclusive; Pf growth 96h: 109.1%; Pf growth 48h: 150.8%; AMA1-RON2 inh: 7.0%

Results for COc1ccccc1NS(=O)(=O)c1ccc(C(N)=O)cc1 ?
HCV inh: 11.1%; Pf growth 96h: 2.7%; Pf growth 48h: 8.0%; AMA1-RON2 inh: -3.7%

How did CCOc1ccc(N2C(=O)CC(N(C)Cc3ccccc3)C2=O)cc1 (stereo unspecified) do in these assays?
HCV inh: 19.4%; Pf growth 96h: 8.7%; Pf growth 48h: -9.1%; AMA1-RON2 inh: 9.9%

What do the screens show for `CC(NS(=O)(=O)c1ccccc1)C(c1cccs1)N1CCOCC1` (stereo unspecified)?
HCV inh: 23.6%; Pf growth 96h: 24.1%; Pf growth 48h: 29.4%; AMA1-RON2 inh: 5.9%

What do the screens show for `CC(=O)N=Nc1[nH]c(N)c2ccccc12`?
HCV inh: 18.5%; Pf growth 96h: 5.8%; Pf growth 48h: 4.8%; AMA1-RON2 inh: 23.6%

What do the screens show for `O=C(c1ccc(Cn2c(=O)[nH]c3ccccc3c2=O)cc1)N1CCN(c2ccccn2)CC1`?
HCV inh: -16.3%; Pf growth 96h: 3.0%; Pf growth 48h: inconclusive; AMA1-RON2 inh: -1.9%

What do the screens show for `COc1ccc(CCNC(=O)CSc2nc(-c3ccco3)cc(C(F)(F)F)n2)cc1OC`?
HCV inh: -13.5%; Pf growth 96h: inconclusive; Pf growth 48h: -19.5%; AMA1-RON2 inh: -2.4%

How did Cc1ccc(NC(=O)CSc2nnc(CSc3nc(C)cc(C)n3)n2Cc2ccco2)c(C)c1 do in these assays?
HCV inh: 11.2µM*; Pf growth 96h: -26.4%; Pf growth 48h: inconclusive; AMA1-RON2 inh: 4.7%

Results for CC(C)OCCCN1CN(S(=O)(=O)c2ccc(Cl)cc2)c2nc3ccccc3nc21 ?
HCV inh: -14.9%; Pf growth 96h: inconclusive; Pf growth 48h: inconclusive; AMA1-RON2 inh: 7.2%

Results for Cc1cc(OCC(=O)N(C)C)c2c(-c3ccccc3)cc(=O)oc2c1 ?
HCV inh: -21.5%; Pf growth 96h: 10.4µM*; AMA1-RON2 inh: -4.7%

How did O=C(NCC(=O)N(c1ccc2c(c1)OCCO2)C(C(=O)NC1CCCC1)c1ccco1)c1ccco1 (stereo unspecified) do in these assays?
HCV inh: 8.0%; Pf growth 96h: 0.828µM*; Pf growth 48h: inconclusive; AMA1-RON2 inh: -16.5%

What do the screens show for `COc1ccc(NC(=O)C2c3ccccc3OCC(=O)N2CCc2ccccc2)cc1` (stereo unspecified)?
AMA1-RON2 inh: -10.2%

How did Cc1ccc(N(Cc2ccccc2)C(=O)c2cccc(S(=O)(=O)N3CCN(C)CC3)c2)cc1 do in these assays?
HCV inh: 6.5%; Pf growth 96h: inconclusive; Pf growth 48h: inconclusive; AMA1-RON2 inh: 2.1%

How did COc1ccc(-c2cc(C(=O)N3CCN(C(c4ccccc4)c4ccccc4)CC3)no2)cc1 do in these assays?
HCV inh: 10µM*; Pf growth 96h: 11.7µM*; Pf growth 48h: inconclusive; AMA1-RON2 inh: -7.7%

Results for C=CCOC(=O)C1=C(C)NC(=S)C(C#N)(CC=C)C1c1ccccc1Cl (stereo unspecified) ?
HCV inh: -23.4%; Pf growth 96h: 1.47µM*; Pf growth 48h: 1.47µM*; AMA1-RON2 inh: 11.5%

What do the screens show for `COC(=O)c1ccccc1SC1CC(=O)N(c2ccccc2)C1=O` (stereo unspecified)?
HCV inh: -4.0%; Pf growth 96h: 11.7µM*; Pf growth 48h: -22.4%; AMA1-RON2 inh: 10.9%

What do the screens show for `Nn1c(SCc2nc3ccccn3c2Br)nnc1-c1cccnc1`?
HCV inh: 3.1%; Pf growth 96h: 187.2%; Pf growth 48h: 13.2%; AMA1-RON2 inh: 1.0%

How did CC1CN(C(=S)NC(=O)C2CCCCC2)CC(C)O1 (stereo unspecified) do in these assays?
HCV inh: 9.0%; Pf growth 96h: -19.1%; Pf growth 48h: 0.4%; AMA1-RON2 inh: 9.0%

Results for O=S(=O)(c1c(Cl)sc(Cl)c1Br)N1CCCC1 ?
HCV inh: -3.9%; Pf growth 96h: 11.7µM*; Pf growth 48h: inconclusive; AMA1-RON2 inh: -3.8%

Results for COc1ccc(N(CC(=O)N2CCN(c3cccc(Cl)c3)CC2)S(=O)(=O)c2c(C)noc2C)cc1 ?
HCV inh: inconclusive; Pf growth 96h: inconclusive; Pf growth 48h: 10.4µM*; AMA1-RON2 inh: -0.7%

How did COc1ccc(Oc2nc(-c3ccccn3)ncc2OC)cc1 do in these assays?
HCV inh: inconclusive; Pf growth 96h: inconclusive; Pf growth 48h: 0.0%; AMA1-RON2 inh: 28.0%

How did Cc1ccc(C)c(N(C(=O)CNC(=O)c2ccco2)C(C(=O)NC2CCCCC2)c2ccncc2)c1 (stereo unspecified) do in these assays?
HCV inh: 7.6%; Pf growth 96h: 34.6%; Pf growth 48h: -20.1%; AMA1-RON2 inh: 21.8%

What do the screens show for `O=C(CN1CCN(Cc2ccc(Cl)cc2)CC1)N/N=C/c1c[nH]c2ccccc12`?
HCV inh: -6.0%; Pf growth 96h: inconclusive; Pf growth 48h: -6.3%; AMA1-RON2 inh: 8.8%

What do the screens show for `O=C(NCC1COc2ccccc2O1)c1ccc(Cl)c(S(=O)(=O)N2CCOCC2)c1` (stereo unspecified)?
HCV inh: inconclusive; Pf growth 96h: 13.1µM*; Pf growth 48h: inconclusive; AMA1-RON2 inh: 2.6%

Results for CCOc1ccccc1C(=O)Nc1ccc(S(=O)(=O)Nc2nccc(C)n2)cc1 ?
HCV inh: 4.7%; Pf growth 96h: 13.1µM*; Pf growth 48h: -10.1%; AMA1-RON2 inh: -10.1%

What do the screens show for `CCCCn1c(N)c(N(Cc2ccccc2)C(=O)COc2ccccc2F)c(=O)[nH]c1=O`?
HCV inh: 7.1%; Pf growth 96h: -1.1%; Pf growth 48h: -2.1%; AMA1-RON2 inh: 9.5%

Results for Cc1ccc(S(=O)(=O)N(C)C)cc1NC(=S)NC(=O)C12CC3CC(CC(C3)C1)C2 ?
HCV inh: 15.8µM*; Pf growth 96h: inconclusive; Pf growth 48h: inconclusive; AMA1-RON2 inh: 18.1%

What do the screens show for `O=C1Nc2ccccc2O/C1=C\c1c(F)cccc1Cl`?
HCV inh: 10µM*; Pf growth 96h: -59.3%; Pf growth 48h: inconclusive; AMA1-RON2 inh: -0.2%

Results for O=C(COC(=O)CNS(=O)(=O)/C=C/c1ccccc1)Nc1cc(S(=O)(=O)N2CCCCC2)ccc1Cl ?
HCV inh: 19.6%; Pf growth 96h: -18.8%; Pf growth 48h: -5.8%; AMA1-RON2 inh: 12.1%
